In PubChem BioAssay (Tox21):
Inconclusive results are not listed. Values without a mark were called inactive. Active and inactive are the calls of the source. Calls follow the shape of the dose curve; as a rule, active = well fitted curve in the direction sought with a large enough effect in the repeat runs; inconclusive = weak or mixed curves; inactive = no such curve, though single readings can be large; an effect the other way counts as inactive or inconclusive.

Assay: A CellTox Green Cytotoxicity Assay to monitor cytotoxicity in HEK293 cells - 40 hour (AID 1224871); also: nearly all actives have a fitted effect of over 45% in size
Settings: CellTox Green fluorescence; series mostly up to 76.8 µM; cytotoxicity increase: at the top concentration
Method in brief: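 Real-time, in one plate: 600 HEK293 cells/well with dead-cell DNA dye, pinned compound after 5 h, 37 C incubation over 40 h; viable cells give no appreciable fluorescence.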
% is scaled to controls: 0 for no effect and ±100 for the full control effect.

Row | SMILES | cytotoxicity increase
1 | COc1cccc2c1cc([N+](=O)[O-])c1c(C(=O)O)cc3c(c12)OCO3 | 13.8%
2 | C1CCC(C2CCCCC2)CC1 | 5.71%
3 | Cc1coc2c1CCC(C)C2 (centres undefined) | -3.19%
4 | COc1cc(OC)nc(NC(=O)NS(=O)(=O)c2ncccc2C(=O)N(C)C)n1 | 1.73%
5 | CCOC(=O)NC(=S)Nc1ccccc1NC(=S)NC(=O)OCC | 5.86%
6 | CCOP(=S)(OCC)SCSc1ccc(Cl)cc1 | 0.157%
7 | C[C@@H]1CN(C2CCC(C#N)(c3ccc(F)cc3)CC2)CC[C@]1(C(=O)O)c1ccccc1 (some centres undefined) | 0.873% [at 35.3 µM]
8 | CCOP(=S)(OCC)SCSP(=S)(OCC)OCC | -10.2%
9 | O=C(O)c1ccc2[nH]cc(CCCCN3CC=C(c4ccccc4)CC3)c2c1 | 0.254% [at 35.3 µM]
10 | N#CCCC#N | -0.413%
11 | O=C1OC(CCN2CCCCC2)OC1(c1ccccc1)c1ccccc1 (centres undefined) | 19.6% [at 35.3 µM]
12 | Nc1n[nH]c(N)n1 | -15.2%
13 | CCNc1nc(NC(C)C)nc(OC)n1 | -21.4%
14 | CCCCC(=O)Cl | -4.07%
15 | CCN(CC)CCOC(=O)C(C)(c1ccccc1)c1ccccc1 | 0.615% [at 35.3 µM]
16 | CCC(=O)c1ccccc1 | 1.49%
17 | N#CC(O)c1ccccc1 (centres undefined) | 0.535%
18 | O=C1OC(=O)C2C1C1(Cl)C(Cl)=C(Cl)C2(Cl)C1(Cl)Cl (centres undefined) | -3.78%
19 | CC(C)NCC(O)c1ccc(N)c(C#N)c1 (centres undefined) | 2.15% [at 35.3 µM]

Row | SMILES | cytotoxicity increase
20 | CN(N=O)C(N)=O | -3.94%
21 | CS(=O)(=O)c1cc(C(F)(F)F)ccc1C(=O)c1cnoc1C1CC1 | 1.67%
22 | C[C@]1(O)CC[C@H]2[C@@H]3CCC4=CC(=O)CC[C@]4(C)[C@@]3(F)[C@@H](O)C[C@@]21C | -3.98%
23 | O=S(=O)(O)C(F)(F)C(F)(F)C(F)(F)C(F)(F)C(F)(F)C(F)(F)F | 0.137%
24 | CN(C)CCc1ccc(O)cc1 | -7.48% [at 35.3 µM]
25 | CC(Oc1ccc(Oc2ncc(C(F)(F)F)cc2Cl)cc1)C(=O)O (centres undefined) | -1.12%
26 | COc1cc2c(cc1OC)[C@@]13CCN4CC5=CCO[C@H]6CC(=O)N2[C@H]1[C@H]6[C@H]5C[C@H]43 | 0.507%
27 | CCC/C(=N\OCC)C1=C(O)CC(CC(C)SCC)CC1=O (centres undefined) | 0.0314%
28 | CCOC(=O)/C=C(C)/C=C/C[C@@H](C)CCCC(C)C | 12.2%
29 | COc1cccc(C(=O)NN(C(=O)c2cc(C)cc(C)c2)C(C)(C)C)c1C | -9.34%
30 | O=[N+]([O-])c1cccc(O)c1 | -9.43%
31 | COc1cc(C[C@@H](C)N)c(OC)cc1C | 11.2%
32 | CC(C)(C)C(=O)C(Oc1ccc(Cl)cc1)n1cncn1 (centres undefined) | 4.1%
33 | OC(Cn1cncn1)(c1ccc(F)cc1)c1ccccc1F (centres undefined) | -1.25%
34 | CC(C=O)Cc1ccc2c(c1)OCO2 (centres undefined) | -0.412%
35 | COc1cc(OC)nc(Sc2cccc(Cl)c2C(=O)O)n1 | -16%
36 | CC(CC(C#N)(c1ccccc1)c1ccccc1)N(C)C (centres undefined) | 10.7%
37 | CCOP(=S)(OCC)Oc1ncn(-c2ccccc2)n1 | -3.52%

Assay: qHTS RealTime-Glo MT Cell Viability Assay in HEK293 cells - 16 hour (AID 1224872); also: nearly all actives have a fitted effect of over 50% in size; also: potency is read from the fitted curve at half-maximal effect; as to activity change, negative = cytotoxicity: top concentration of the series differs between compounds
Settings: RealTime-Glo luminescence; series mostly up to 76.8 µM; activity change, negative = cytotoxicity: at the top concentration
Method in brief: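 Nonlytic real-time viability readout: viable cells convert prosubstrate to NanoLuc substrate, giving luminescence proportional to live cell number. HEK293, 600 cells/well, compound added after 5 h, continuous culture at 37 C.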

Row | SMILES | Potency | activity change, negative = cytotoxicity
38 | COc1cccc2c1cc([N+](=O)[O-])c1c(C(=O)O)cc3c(c12)OCO3 | 12.3 µM (active) | 
39 | C1CCC(C2CCCCC2)CC1 |  | -2.97%
40 | Cc1coc2c1CCC(C)C2 (centres undefined) |  | 5.77%
41 | COc1cc(OC)nc(NC(=O)NS(=O)(=O)c2ncccc2C(=O)N(C)C)n1 |  | 7.32%
42 | CCOC(=O)NC(=S)Nc1ccccc1NC(=S)NC(=O)OCC |  | -27.8%
43 | CCOP(=S)(OCC)SCSc1ccc(Cl)cc1 |  | -0.945%
44 | C[C@@H]1CN(C2CCC(C#N)(c3ccc(F)cc3)CC2)CC[C@]1(C(=O)O)c1ccccc1 (some centres undefined) |  | 5% [at 35.3 µM]
45 | CCOP(=S)(OCC)SCSP(=S)(OCC)OCC |  | 2.72%
46 | O=C(O)c1ccc2[nH]cc(CCCCN3CC=C(c4ccccc4)CC3)c2c1 |  | -2.45% [at 35.3 µM]
47 | N#CCCC#N |  | 11.7%
48 | O=C1OC(CCN2CCCCC2)OC1(c1ccccc1)c1ccccc1 (centres undefined) |  | 9.11% [at 35.3 µM]
49 | Nc1n[nH]c(N)n1 |  | -9.83%
50 | CCNc1nc(NC(C)C)nc(OC)n1 |  | -9.8%
51 | CCCCC(=O)Cl |  | -0.465%
52 | CCN(CC)CCOC(=O)C(C)(c1ccccc1)c1ccccc1 |  | -21.3% [at 35.3 µM]
53 | CCC(=O)c1ccccc1 |  | 5.51%
54 | N#CC(O)c1ccccc1 (centres undefined) |  | 7.48%
55 | O=C1OC(=O)C2C1C1(Cl)C(Cl)=C(Cl)C2(Cl)C1(Cl)Cl (centres undefined) |  | 7.19%
56 | CC(C)NCC(O)c1ccc(N)c(C#N)c1 (centres undefined) |  | 1.99% [at 35.3 µM]

Row | SMILES | Potency | activity change, negative = cytotoxicity
57 | CN(N=O)C(N)=O |  | 5.78%
58 | CS(=O)(=O)c1cc(C(F)(F)F)ccc1C(=O)c1cnoc1C1CC1 |  | 3.12%
59 | C[C@]1(O)CC[C@H]2[C@@H]3CCC4=CC(=O)CC[C@]4(C)[C@@]3(F)[C@@H](O)C[C@@]21C |  | -17.6%
60 | O=S(=O)(O)C(F)(F)C(F)(F)C(F)(F)C(F)(F)C(F)(F)C(F)(F)F |  | 4.95%
61 | CN(C)CCc1ccc(O)cc1 |  | 13.4% [at 35.3 µM]
62 | CC(Oc1ccc(Oc2ncc(C(F)(F)F)cc2Cl)cc1)C(=O)O (centres undefined) |  | 4.87%
63 | COc1cc2c(cc1OC)[C@@]13CCN4CC5=CCO[C@H]6CC(=O)N2[C@H]1[C@H]6[C@H]5C[C@H]43 |  | -20.1%
64 | CCC/C(=N\OCC)C1=C(O)CC(CC(C)SCC)CC1=O (centres undefined) |  | -22.7%
65 | CCOC(=O)/C=C(C)/C=C/C[C@@H](C)CCCC(C)C |  | 10.3%
66 | COc1cccc(C(=O)NN(C(=O)c2cc(C)cc(C)c2)C(C)(C)C)c1C |  | -7.24%
67 | O=[N+]([O-])c1cccc(O)c1 |  | 11.8%
68 | COc1cc(C[C@@H](C)N)c(OC)cc1C |  | -9.47%
69 | CC(C)(C)C(=O)C(Oc1ccc(Cl)cc1)n1cncn1 (centres undefined) |  | -25.3%
70 | OC(Cn1cncn1)(c1ccc(F)cc1)c1ccccc1F (centres undefined) |  | 8.53%
71 | CC(C=O)Cc1ccc2c(c1)OCO2 (centres undefined) |  | -7.19%
72 | COc1cc(OC)nc(Sc2cccc(Cl)c2C(=O)O)n1 |  | 9.33%
73 | CC(CC(C#N)(c1ccccc1)c1ccccc1)N(C)C (centres undefined) |  | -28.5%
74 | CCOP(=S)(OCC)Oc1ncn(-c2ccccc2)n1 |  | -27.2%
